Assay [1] can be described thus: antimalarial activity against Dd2 strain (AID 2302;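 active = growth inhibition above 50% at the single 2 µM test dose, taken to imply half-maximal potency below 2 µM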;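 note: 0% = DMSO untreated growth and 100% = chloroquine plus artemisinin killed control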). Particulars: P. falciparum Dd2 in RBCs, LDH growth readout, 72 h; at 2 µM; stronger effect = higher value.
Assay [2] is described as follows: human hepatoma cell viability loss – ATP luminescence, cytotoxicity control for P. falciparum antimalarial project, primary screen (AID 2303;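 active = inhibition above 50%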;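 note: 0% = DMSO wells and 100% = digitonin-killed cells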). Particulars: HepG2 viability, 24-48 h, at 10 µM, stronger effect = higher value.
In assay [3] the target is L-lactate dehydrogenase (Plasmodium falciparum (isolate CDC / Honduras)) (UniProt Q27743). As to the kind of experiment: PfLDH activity inhibition – cell lysate, 3D7 strain, counter-screen for P. falciparum growth inhibition project (AID 2304).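 Note: 0% = vehicle and 100% = reference inhibitor.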 Particulars: P. falciparum 3D7 crude extract, LDH APAD/NBT absorbance; at 2 µM; stronger effect = higher value.
The nature of assay [4]: inhibition of 3D7 malaria parasite growth – strain 3D7 (AID 2306).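 Note: 0% = DMSO wells and 100% = chloroquine plus artemisinin control wells.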 Particulars: P. falciparum 3D7 erythrocytic growth, LDH absorbance, 72 h; at 2 µM; stronger effect = higher value.
The target of assay [5] is Calcium-dependent protein kinase 1 (Plasmodium falciparum (isolate 3D7)) (UniProt P62344). The assay can be described thus: PfCDPK1 kinase inhibitors, biochemical, TCAMS library (AID 1159585; cut-off not given, nearly all actives have IC50 up to about 0.98 µM;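 note: inhibitors leave more ATP so luminescence rises with inhibition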). Particulars: recombinant PfCDPK1, Kinase-Glo ATP depletion luminescence. In general terms: Kinase-Glo reads ATP consumption through a luciferase reaction.
The target of assay [6] is Plasmodium falciparum protein kinase 6 (PK6, PF3D7_1337100) (UniProt Q8IDW1). As to the kind of experiment: PfPK6 kinase inhibitors, biochemical, TCAMS library (AID 1159586). Particulars: recombinant PfPK6, Kinase-Glo ATP depletion luminescence.
Assay [7] deals with Protein kinase 7 (PK7), Plasmodium falciparum 3D7 (PF3D7_0213400) (UniProt Q7YTF7). As to the kind of experiment: inhibition of Plasmodium PK7 catalytic activity – biochemical, TCAMS antimalarial set, Kinase-Glo luminescence (AID 1159587). Particulars: recombinant PfPK7, Kinase-Glo ATP depletion luminescence.
Assay [8] concerns the target Calcium-dependent protein kinase 4 (Plasmodium falciparum (isolate 3D7)) (UniProt Q8IBS5). As to the kind of experiment: PfCDPK4 kinase inhibitors, biochemical, TCAMS library (AID 1159588; cut-off not given, nearly all actives have IC50 up to about 0.91 µM). Particulars: recombinant PfCDPK4, Kinase-Glo ATP depletion luminescence.

This is an account of results in PubChem BioAssay.

A number with no mark means an inactive call. For some of these results: Entries with a potency or affinity are not part of this list. The source made the active and inactive calls. Unless noted, the rule behind the calls is not given here.

Sequence of Protein kinase 7 (PK7), Plasmodium falciparum 3D7 (PF3D7_0213400) (Q7YTF7 1-343): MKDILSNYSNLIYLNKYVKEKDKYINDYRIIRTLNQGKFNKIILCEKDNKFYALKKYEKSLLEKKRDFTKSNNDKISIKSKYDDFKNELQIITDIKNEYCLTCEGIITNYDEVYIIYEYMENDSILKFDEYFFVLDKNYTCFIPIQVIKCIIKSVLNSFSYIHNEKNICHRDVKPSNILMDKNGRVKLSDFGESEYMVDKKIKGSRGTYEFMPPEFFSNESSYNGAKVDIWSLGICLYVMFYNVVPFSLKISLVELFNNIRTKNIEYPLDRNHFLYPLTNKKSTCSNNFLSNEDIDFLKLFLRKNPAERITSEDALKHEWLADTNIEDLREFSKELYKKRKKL
Sequence of Calcium-dependent protein kinase 4 (Plasmodium falciparum (isolate 3D7)) (Q8IBS5 whole entry, looked up): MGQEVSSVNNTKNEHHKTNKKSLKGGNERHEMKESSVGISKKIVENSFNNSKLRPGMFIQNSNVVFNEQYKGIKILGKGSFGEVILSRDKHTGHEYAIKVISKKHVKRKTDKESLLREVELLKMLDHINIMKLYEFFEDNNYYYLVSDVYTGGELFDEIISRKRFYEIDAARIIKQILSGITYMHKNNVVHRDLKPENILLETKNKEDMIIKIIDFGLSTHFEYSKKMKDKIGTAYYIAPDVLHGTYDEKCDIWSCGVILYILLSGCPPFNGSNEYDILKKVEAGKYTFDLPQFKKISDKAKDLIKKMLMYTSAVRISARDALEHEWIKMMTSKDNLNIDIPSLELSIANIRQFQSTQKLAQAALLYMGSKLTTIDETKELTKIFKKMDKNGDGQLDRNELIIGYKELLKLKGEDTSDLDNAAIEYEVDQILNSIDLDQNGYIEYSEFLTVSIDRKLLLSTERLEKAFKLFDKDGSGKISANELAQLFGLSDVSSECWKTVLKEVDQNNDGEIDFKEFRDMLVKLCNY
Sequence of L-lactate dehydrogenase (Plasmodium falciparum (isolate CDC / Honduras)) (Q27743 whole entry, looked up): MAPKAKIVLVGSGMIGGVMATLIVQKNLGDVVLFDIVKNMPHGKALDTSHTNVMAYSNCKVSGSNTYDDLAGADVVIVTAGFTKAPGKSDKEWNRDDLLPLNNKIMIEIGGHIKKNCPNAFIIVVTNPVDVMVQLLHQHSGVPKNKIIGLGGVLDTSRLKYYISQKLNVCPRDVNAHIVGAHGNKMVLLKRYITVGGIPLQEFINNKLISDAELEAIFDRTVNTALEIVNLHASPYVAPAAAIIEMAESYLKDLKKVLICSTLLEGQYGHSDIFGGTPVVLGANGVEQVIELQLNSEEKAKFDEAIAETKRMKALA
Sequence of Calcium-dependent protein kinase 1 (Plasmodium falciparum (isolate 3D7)) (P62344 whole entry, looked up): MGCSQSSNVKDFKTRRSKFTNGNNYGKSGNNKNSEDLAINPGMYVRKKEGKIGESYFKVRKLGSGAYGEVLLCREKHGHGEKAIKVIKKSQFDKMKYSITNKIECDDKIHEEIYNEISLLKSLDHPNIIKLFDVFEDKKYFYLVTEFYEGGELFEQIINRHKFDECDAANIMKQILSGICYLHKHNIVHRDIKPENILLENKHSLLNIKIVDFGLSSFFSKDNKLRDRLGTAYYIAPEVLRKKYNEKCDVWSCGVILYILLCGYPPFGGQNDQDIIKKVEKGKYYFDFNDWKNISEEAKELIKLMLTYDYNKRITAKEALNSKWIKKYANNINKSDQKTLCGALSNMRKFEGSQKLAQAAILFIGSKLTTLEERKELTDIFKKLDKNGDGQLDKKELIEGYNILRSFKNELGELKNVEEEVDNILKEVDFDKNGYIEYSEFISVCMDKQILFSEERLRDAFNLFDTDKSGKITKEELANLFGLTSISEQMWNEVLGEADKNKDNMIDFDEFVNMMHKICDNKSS
Sequence of Plasmodium falciparum protein kinase 6 (PK6, PF3D7_1337100) (Q8IDW1 1-305): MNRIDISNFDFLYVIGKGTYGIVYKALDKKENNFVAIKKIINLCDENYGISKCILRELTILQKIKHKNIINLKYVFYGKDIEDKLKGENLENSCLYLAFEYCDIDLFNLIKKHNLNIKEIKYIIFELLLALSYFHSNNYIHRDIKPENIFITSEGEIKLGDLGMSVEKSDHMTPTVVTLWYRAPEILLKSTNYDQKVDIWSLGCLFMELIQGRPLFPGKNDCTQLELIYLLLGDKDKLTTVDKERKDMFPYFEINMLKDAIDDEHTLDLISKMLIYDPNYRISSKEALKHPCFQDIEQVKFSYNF

Consider `Nc1cc(-c2ccc3c(N)nccc3c2)ccc1Cl`, for which the results for the growth inhibition in assay [1] and in assay [4] were 4% and 91% (active), respectively. Further, the values for the inhibition in assay [2] and in assay [3] were 1% and -2%, respectively. The outcome in assay [5], in assay [6], in assay [7] and in assay [8] was inactive.
As for `FC(F)(F)c1cccc(Nc2nc3nonc3nc2NC2C3CC4CC(C3)CC2C4)c1` (stereo not given), the growth inhibition in assay [1] was 100% (active); in assay [4], 103% (active). Besides, the inhibition in assay [2] was 72% (active); in assay [3] it was -2%. In addition, the result in assay [5], in assay [6], in assay [7] and in assay [8] was inactive.
For `CN(C)CCNc1ncnc2c1[nH]c1ccc(Br)cc12`, the growth inhibition was 7% in assay [1] and 100% (active) in assay [4]. Further, the figures for the inhibition in assay [2] and in assay [3] were 2% and -2%, respectively. Besides, the outcome in assay [5], in assay [6], in assay [7] and in assay [8] was inactive.
For the molecule `Cc1cc(N[C@@H](Cc2ccccc2)C(=O)NCc2cccc(F)c2)nc(NCc2ccccc2C)n1`, the growth inhibition is 75% (active) in assay [1] and 100% (active) in assay [4]. Also, the values for the inhibition in assay [2] and in assay [3] were 6% and 0%, respectively. Also, the result in assay [5], in assay [6], in assay [7] and in assay [8] was inactive.
Take `COc1cc(C=NNc2nc(Nc3ccccc3)nc(Nc3ccccc3)n2)ccc1OCc1ccccc1[N+](=O)[O-]`: the growth inhibition in assay [1] is 18%; in assay [4], 98% (active). In addition, the inhibition is 8% in assay [2] and 3% in assay [3]. In addition, the result in assay [5], in assay [6], in assay [7] and in assay [8] was inactive.
For the molecule `Cc1ccccc1C1CCN(C2CCC(NC(=O)C3=Cc4cc(Cl)ccc4OC3)CC2)CC1` (stereo not given), the growth inhibition in assay [1] was 99% (active); in assay [4], 100% (active). The inhibition was 51% (active) in assay [2] and 0% in assay [3]. Also, the result in assay [5], in assay [6], in assay [7] and in assay [8] was inactive.
Consider `COc1ccc(Nc2nccc(N3CCC(NC(=O)c4cc5ccccc5s4)C3)n2)cc1` (stereo not given), for which the growth inhibition was 86% (active) in assay [1] and 99% (active) in assay [4]. Also, the inhibition in assay [2] was 1%; in assay [3], 4%. In addition, the result in assay [5], in assay [6], in assay [7] and in assay [8] was inactive.
Regarding `O=C(/C=C/c1ccc(Cl)c(Cl)c1)NCCCCCN1CC[C@H](NC(=O)Nc2ccc(Oc3ccccc3)cc2)C1`, the growth inhibition in assay [1] was 14%; in assay [4], 100% (active). Moreover, the inhibition in assay [2] was 47%; in assay [3], -9%. In addition, the result in assay [5], in assay [6], in assay [7] and in assay [8] was inactive.
On to `CCOC(=O)C1=C(C)NC(C)=C(C(=O)OCC)C1(C(=O)OCc1ccccc1)c1cccc(C(F)(F)F)c1`, for which the figures for the growth inhibition in assay [1] and in assay [4] were 60% (active) and 88% (active), respectively. Besides, the inhibition was -17% in assay [2] and 5% in assay [3]. In addition, the outcome in assay [5], in assay [6], in assay [7] and in assay [8] was inactive.
Consider `Cc1ccc(NC(=S)N2CCCN(CCCCCNC(=O)/C=C/c3ccc(Cl)c(Cl)c3)CC2)cc1Cl`, for which the growth inhibition was 5% in assay [1] and 93% (active) in assay [4]. In addition, the inhibition was 14% in assay [2] and 5% in assay [3]. Besides, the outcome in assay [5], in assay [6], in assay [7] and in assay [8] was inactive.
As to `COc1ccc2ccccc2c1CCCCN1CCN(CC(c2ccc(F)cc2)N2CCN(C3CCCC3)CC2)CC1` (stereo not given), the growth inhibition in assay [1] was 51% (active); in assay [4], 88% (active). Moreover, the inhibition in assay [2] was 88% (active); in assay [3], 6%. The outcome in assay [5], in assay [6], in assay [7] and in assay [8] was inactive.
Take `Cc1ccccc1C1CCN(C2CCC(NC(=O)/C=C/c3ccc(C#N)cc3)CC2)CC1` (stereo not given): the growth inhibition in assay [1] is 13%; in assay [4], 87% (active). Moreover, the inhibition was 39% in assay [2] and 0% in assay [3]. Also, the outcome in assay [5], in assay [6], in assay [7] and in assay [8] was inactive.
With `Nc1ncc(-c2ccccc2)cc1/C=C/c1cccnc1`, the growth inhibition in assay [1] is 9%; in assay [4], 91% (active). Besides, the inhibition in assay [2] was 33%; in assay [3], -2%. Besides, the outcome in assay [5], in assay [6], in assay [7] and in assay [8] was inactive.
`CCCN1CCN(CCCCNc2c3ccccc3nc3ccccc23)CC1`: the values for the growth inhibition in assay [1] and in assay [4] were 0% and 100% (active), respectively. Further, the results for the inhibition in assay [2] and in assay [3] were 34% and -8%, respectively. Moreover, the result in assay [5], in assay [6], in assay [7] and in assay [8] was inactive.
With `Cc1cc(NN=Cc2ccc(Cl)cc2)c2cc(C(F)(F)F)ccc2n1`, the growth inhibition was 32% in assay [1] and 91% (active) in assay [4]. Moreover, the inhibition was 0% in assay [2] and -5% in assay [3]. For the same molecule, the result in assay [5], in assay [6], in assay [7] and in assay [8] was inactive.
`CC1(C)N=C(N)N=C(N)N1OCCCNC(=O)c1ccc([N+](=O)[O-])cc1`: the results for the growth inhibition in assay [1] and in assay [4] were 97% (active) and 92% (active), respectively. Further, the inhibition in assay [2] is 57% (active); in assay [3] it was 2%. Besides, the result in assay [5], in assay [6], in assay [7] and in assay [8] was inactive.
As to `Cn1c(O)c(N=NC(=S)N2CCOCC2)c2ccccc21`, the growth inhibition in assay [1] is 54% (active); in assay [4], 95% (active). Also, the inhibition in assay [2] is 57% (active); in assay [3], 6%. For the same molecule, the result in assay [5], in assay [6], in assay [7] and in assay [8] was inactive.
Regarding `N#Cc1cc(C(=O)c2cc(Cl)ccc2O)cn(-c2cc(Cl)cc(Cl)c2)c1=O`, the growth inhibition in assay [1] was 32%; in assay [4], 93% (active). In addition, the inhibition in assay [2] was 34%; in assay [3] it was -8%. In addition, the result in assay [5], in assay [6], in assay [7] and in assay [8] was inactive.
As to `Oc1ccc(Br)cc1C(O)CNCc1ccccc1OCc1ccccc1` (stereo not given), the growth inhibition in assay [1] was 100% (active); in assay [4] it was 101% (active). In addition, the inhibition in assay [2] was 25%; in assay [3] it was 4%. Also, the result in assay [5], in assay [6], in assay [7] and in assay [8] was inactive.
`CN(CCCNc1ccc(C(=O)Nc2ccc(C(F)(F)F)cc2)cc1[N+](=O)[O-])Cc1ccccc1`: the results for the growth inhibition in assay [1] and in assay [4] were 48% and 100% (active), respectively. The inhibition in assay [2] was 25%; in assay [3], -9%. Also, the result in assay [5], in assay [6], in assay [7] and in assay [8] was inactive.

Broadly, the inhibition is the relative decrease from the control value, in per cent.
